We go through 40 compounds from PubChem BioAssay (Tox21).

Structures are written as SMILES. Calls of active or inactive are those of the source. Calls follow the shape of the dose curve; as a rule, active = well fitted curve in the direction sought with a large enough effect in the repeat runs; inconclusive = weak or mixed curves; inactive = flat fitted curve, though single readings scatter.

A short description of the assay: qHTS assay to test for compound auto fluorescence at 535 nm (green) in HEK293 cell free culture (AID 720682). The settings on record: cell-free medium, green autofluorescence 485/535 nm; series mostly up to 91.3 µM. The text has this: U.S. Tox21 Program National Center for Advancing Translational Sciences [NCATS] NIH Chemical Genomics Center [NCGC] U.S. Environmental Protection Agency [EPA] National Institutes of Environmental Health Sciences [NIEHS] National Toxicology Program [NTP] U.S. Food and Drug Administration [FDA] Tox21 Assay Overview: Compound auto fluorescence often interferes with screening of the compound library against various biological targets and signaling pathways. Some of these compounds may have fluorophoric properties. Such properties may interfere with the assay outputs resulting in false positives and/or negatives. To decrease such complications and ensure the compound activities are relevant in terms of biological response, the Tox21 10K compound library was screened for auto fluorescence. From the fluorophores used as reporter signals in our screening assays, the auto fluorescence equivalencies of compounds against three fluorophores have been evaluated: Triamterene, Fluorescein and Rose Bengal sodium for blue, green and red fluorescence, respectively. The fluorescence intensities were measured using Excitation/Emission wavelengths at 405/460nm, 485/535nm and 540/590nm for blue, green and red labels, respectively. This assay includes the green fluorescence data.
Tox21 Assay Protocol Summary: 5 uL of culture medium (DMEM containing 10% FBS) per well was dispensed into black wall/clear bottom 1536-well plates using a Multidrop Combi Dispenser (ThermoFisher Scientific, Waltham, MA). After 23 nL compound or DMSO vehicle was transferred into assay plate by a pintool work station (Kalypsys, San Diego, CA), fluorescence intensities in the assay plates were measured by an Envision (PerkinElmer, Shelton, CT) plate reader using three labels for measuring blue, green and red fluorescence at […] 460, 535 and 590nm respectively.
For orientation: In qHTS, concentration-response curves come from the screen itself.
Turning to `Nc1nc(N)nc(Cl)n1`, the compound was called inactive.

As to `CC(=O)[O-].CC(=O)[O-].[Co+2]`, the call was inactive.

For the compound `Cc1cccc(Cc2cnc[nH]2)c1C`, the result was inactive.

`CCOC(=O)CCN(SN(C)C(=O)Oc1cccc2c1OC(C)(C)C2)C(C)C`: the outcome was inactive.

With `COP(=S)(OC)Oc1ccc([N+](=O)[O-])c(C)c1`, the outcome was inactive.

For the compound `CCC[CH2][Sn]([CH2]CCC)([O]C(C)=O)[O]C(C)=O`, the compound was classed as inactive.

For `CNC(=O)/C=C(\C)OP(=O)(OC)OC`, the outcome was inactive.

As for `CCCCn1cc[n+](C)c1.[Cl][Fe-]([Cl])([Cl])[Cl]`, the call was inactive.

Take `C#CC1(O)CCCCC1`: the call was inactive.

Regarding `CN(C)c1ccc(N)cc1`, the result was inactive.

Regarding `Cc1c([N+](=O)[O-])c(C)c([N+](=O)[O-])c(C(C)(C)C)c1[N+](=O)[O-]`, the outcome was inactive.

On to `N#Cc1c[nH]cc1-c1cccc2c1OC(F)(F)O2`, for which the compound was called inactive.

In the case of `N#CC(C#N)=NNc1cccc(Cl)c1`, the compound was called inactive.

As to `CC(Cc1ccc(OCC(=O)O)cc1)NCC(O)c1csc(C(F)(F)F)n1` (stereo not given), the compound was classed as inactive.

As for `C=CCBr`, the result was inactive.

`Cc1cc2c3c(c1)C(c1ccccc1)=N[C@@H](NC(=O)c1ccncc1)C(=O)N3CC2`: the compound was classed as inactive.

As to `Cc1c([N+](=O)[O-])cc2c(c1[N+](=O)[O-])C(C)(C)CC2(C)C`, the result was inactive.

Regarding `O.O.O.O.O.O.O=S(=O)([O-])[O-].[Ni+2]`, the call was inactive.

With `CC(Cl)CCl` (stereo not given), the compound was classed as inactive.

In the case of `O=[N+]([O-])c1ccc(CCl)cc1`, the result was inactive.

For the compound `C[C@]12C/C(=C/O)C(=O)C[C@@H]1CC[C@@H]1[C@@H]2CC[C@@]2(C)[C@H]1CC[C@]2(C)O`, the compound was classed as inactive.

As for `C=CC(=C)C`, the result was inactive.

`c1ccc2c(c1)cc1ccc3cccc4ccc2c1c34`: the result was inactive.

Turning to `ClC1=C(Cl)[C@]2(Cl)[C@@H]3[C@H]4C[C@H]([C@@H]5O[C@H]45)[C@@H]3[C@@]1(Cl)C2(Cl)Cl`, the call was inactive.

Regarding `CCCCN(CCCC)C(=S)[S-].CCCCN(CCCC)C(=S)[S-].[Ni+2]`, the outcome was inactive.

Regarding `NC(=O)C(Cl)Cl`, the result was inactive.

Take `N#Cc1ccc(N(CC(N)=O)CC(F)(F)F)cc1C(F)(F)F`: the compound was called inactive.

For `CC(C)C(Br)C(=O)NC(N)=O` (stereo not given), the result was inactive.

Take `COP(=O)(OC)O/C(=C\Cl)c1cc(Cl)c(Cl)cc1Cl`: the outcome was inactive.

Turning to `O=[N+]([O-])c1ccc(Cl)c(Cl)c1Cl`, the outcome was inactive.

Turning to `O=[N+]([O-])[O-].[Tl+]`, the outcome was inactive.

For `CC(=O)[O][Pb]([c]1ccccc1)([c]1ccccc1)[c]1ccccc1`, the call was inactive.

As for `COC(=O)C(C)N(C(=O)c1ccco1)c1c(C)cccc1C` (stereo not given), the compound was classed as inactive.

Take `CCC1(CC)C(=O)N=C(O)NC1=O`: the call was inactive.

For the compound `Oc1cc(Cl)cc(Cl)c1`, the result was inactive.

As for `ClC1(Cl)C2(Cl)C3(Cl)C4(Cl)C(Cl)(Cl)C5(Cl)C3(Cl)C1(Cl)C5(Cl)C24Cl` (stereo not given), the outcome was inactive.

For `[C-]1=CC=CC1.[Cl][Zr+2][Cl].c1cc[cH-]c1`, the compound was called inactive.

With `N#Cc1c2ccccc2cc2ccccc12`, the result was inactive.

Regarding `C[N+]1(C)[C@@H]2CC[C@H]1CC(OC(=O)C(CO)c1ccccc1)C2` (stereo not given in full), the outcome was inactive.

Take `COc1ccc2c3c1O[C@H]1[C@H](O)CC[C@H]4[C@@H](C2)N(C)CC[C@@]341`: the compound was classed as inactive.
